Laboratory results: PubChem BioAssay (EPA / NIEHS)
Records with an inconclusive call do not appear. The source made the active and inactive calls. How the source made its calls: active means hit-call score of the fitted dose curve at least 0.9, where 1 is the maximum; inconclusive means response in the unintended direction; inactive means score below 0.9.

The compounds below were run on Cytochrome P450 2B6 (Homo sapiens) (UniProt P20813) (assay: CLD_CYP2B6_6hr: CellzDirect (CLD) Gene Expression Assay for xenobiotic metabolism (CYP2B6) at 6 hours (AID 2283677);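 further: actives raise CYP2B6 transcript above DMSO baseline so AC50 marks an inducer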).
Procedure: CLD_6hr is a cell-based, multiplexed-readout assay that uses hepatocyte, a human liver primary cell, with measurements taken at 6 hours after chemical dosing in a 96-well plate.CLD_CYP2B6_6hr is one of 16 assay component(s) measured or calculated from the CLD_6hr assay. It is designed to make measurements of mRNA induction, a form of inducible reporter, as detected with chemiluminescence signals by Quantitative Nuclease Protection Assay (qNPA) technology.Data from the assay component CLD_CYP2B6_6hr was analyzed at the endpoint, CLD_CYP2B6_6hr, in the positive analysis fitting direction relative to DMSO as the negative control and baseline of activity. Using a type of inducible reporter, gain-of-signal activity can be used to understand changes in the reporter gene as they relate to the gene CYP2B6. Furthermore, this assay endpoint can be referred to as a primary readout. To generalize the intended target to other relatable targets, this assay endpoint is annotated to the cyp intended target family, where subfamily is xenobiotic metabolism.
Human hepatocyte cultures were treated daily for two consecutive days with fresh dosing solutions containing appropriate concentrations of the 320 ToxCast chemicals (chemical identities were blinded to CellzDirect and other ToxCast collaborators), vehicle control (0.2% DMSO), and positive control inducers as summarized in Table 1. Due to the large number of treatment groups and chemicals examined, the ToxCast chemicals were divided into two groups (spanning two independent cultures of hepatocytes from separate donor preparations (Hu778: ToxCast plates 1 and 2; Hu776: ToxCast plates 3 and 4). Each preparation of human hepatocyte cultures was treated with respective vehicle control, medium only control, set of six positive controls/reference chemicals for the five hepatic receptor pathways, and a subset of eight of the ToxCast chemicals (indoxacarb, pyrithiobac-sodium, norflurazon, cyhalofop-butyl, methomyl, thiram, acetochlor, and propiconazole). These replicate data, coupled with internal replicates designed within the blinded ToxCast chemical library, provided additional data to evaluate interindividual differences between hepatocyte preparations and their potential impact on chemical profiles.Cell morphology and integrity were evaluated using phase-contrast microscopy as an indicator of hepatocyte cell health (Tyson & Green, 1987). Cultures for each treatment group (i.e., media, vehicle [0.2% DMSO], positive control inducers [multiple concentrations], and the ToxCast chemicals [multiple concentrations]) were observed and cell morphology was assessed relative to vehicle control cultures at each harvest time point (0, 6, 24, or 48 h). […] Images were evaluated at the conclusion of the study to assess changes in cell integrity and account for the effects of chemical exposure on uncharacteristic changes in concentration-dependent gene expression profiles. The results from these determinations of apparent cytotoxicity were annotated (yes/no) alongside the corresponding qNPA data for reference.At the conclusion of each treatment period, hepatocyte cultures (96-well) were washed with 1 volume of HBSS, lysed by addition of 25 ul ArrayPlate lysis buffer (HTG, Tucson, AZ), and 70 ul/well of Denaturation Oil, denatured by incubation at 95C for 10 min, and frozen at approximately -70C until analysis by nuclease protection assay (qNPA) (Roberts et al., 2007). For qNPA analysis, cell lysates were thawed at 50C for approximately 30 min, qNPA probes were added, and samples were incubated at 95C for 10 min to begin the detection process by denaturing the target RNA, dissociating the duplexes and secondary structure hybridization. At the conclusion of the hybridization period, S1 nuclease reagent was added to each sample to digest all nonprotected nucleotides at 50C for 60-90 min. […]

Row | Structure (SMILES) | AC50 | outcome
1 | CCOP(=O)(NC(C)C)Oc1ccc(SC)c(C)c1 (stereo not given) | 3.13 µM (active) | 
2 | CCOC(=O)CC(SP(=O)(OC)OC)C(=O)OCC (stereo not given) | 14.4 µM (active) | 
3 | CNc1cnn(-c2cccc(C(F)(F)F)c2)c(=O)c1Cl | 8.33 µM (active) | 
4 | CCOC(=O)COc1cc(-c2nn(C)c(OC(F)F)c2Cl)c(F)cc1Cl | 2.63 µM (active) | 
5 | CSc1nnc(C(C)(C)C)c(=O)n1N | 10.9 µM (active) | 
6 | CC(=NC#N)N(C)Cc1ccc(Cl)nc1 |  | inactive
7 | Nc1nc(N)nc(NC2CC2)n1 |  | inactive
8 | CCCCN(CC)c1c([N+](=O)[O-])cc(C(F)(F)F)cc1[N+](=O)[O-] | 2.13 µM (active) | 
9 | CCCOCC(=Nc1ccc(Cl)cc1C(F)(F)F)n1ccnc1 | 1.15 µM (active) | 
10 | CCC(=O)Nc1ccc(Cl)c(Cl)c1 | 7.9 µM (active) | 
11 | S=C1NCCN1 |  | inactive
12 | CCOP(=S)(Oc1cnc(C(C)(C)C)nc1)OC(C)C (stereo not given) | 0.47 µM (active) | 
13 | CCOP(=S)(OCC)Oc1cc(C)nc(C(C)C)n1 | 1.96 µM (active) | 
14 | Cc1cc(C2CC2)nc(Nc2ccccc2)n1 | 1.58 µM (active) | 
15 | CC1(C(=O)Nc2ccc(O)c(Cl)c2Cl)CCCCC1 |  | inactive
16 | CC(C)N(C(=O)SCC(Cl)=C(Cl)Cl)C(C)C | 5.4 µM (active) | 
17 | COc1cc(OC)nc(Sc2cccc(Cl)c2C(=O)O)n1 |  | inactive
18 | Cc1nn(-c2cc(NS(C)(=O)=O)c(Cl)cc2Cl)c(=O)n1C(F)F | 4.25 µM (active) | 
19 | CON=C(C(=O)OC)c1ccccc1CON=C(C)c1cccc(C(F)(F)F)c1 | 10.2 µM (active) | 
20 | CCCSP(=O)(OCC)Oc1ccc(Br)cc1Cl (stereo not given) | 3.75 µM (active) | 

Row | Structure (SMILES) | AC50 | outcome
21 | C[N+]1(C)CCCCC1 |  | inactive
22 | C[Si](Cn1cncn1)(c1ccc(F)cc1)c1ccc(F)cc1 | 32.4 µM (active) | 
23 | CCCCOC(=O)[C@@H](C)Oc1ccc(Oc2ccc(C#N)cc2F)cc1 |  | inactive
24 | COc1cccc(C(=O)NN(C(=O)c2cc(C)cc(C)c2)C(C)(C)C)c1C | 1.29 µM (active) | 
25 | CC(C)=CC1C(C(=O)OCN2C(=O)C3=C(CCCC3)C2=O)C1(C)C (stereo not given) | 5.94 µM (active) | 
26 | CC1=NNC(=O)N(/N=C/c2cccnc2)C1 |  | inactive
27 | CCOP(=S)(OCC)Oc1ccc([N+](=O)[O-])cc1 | 2.58 µM (active) | 
28 | O=[N+]([O-])c1cc(C(F)(F)F)c(Cl)c([N+](=O)[O-])c1Nc1ncc(C(F)(F)F)cc1Cl |  | inactive
29 | Nc1c(Cl)cc([N+](=O)[O-])cc1Cl | 20 µM (active) | 
30 | C#CCC1=C(C)C(OC(=O)C2C(C=C(C)C)C2(C)C)CC1=O (stereo not given) | 1.08 µM (active) | 
31 | CNC(=O)ON=C(SC)C(=O)N(C)C |  | inactive
32 | CCCCSP(=O)(SCCCC)SCCCC | 1.9 µM (active) | 
33 | CCCSP(=O)(OCC)SCCC | 0.374 µM (active) | 
34 | CCOP(=O)(OCC)Oc1cc(C)nc(C(C)C)n1 | 20 µM (active) | 
35 | CCCOc1nn(C(=O)NS(=O)(=O)c2ccccc2C(=O)OC)c(=O)n1C |  | inactive
36 | CSc1nc(NC(C)C)nc(NC(C)C)n1 | 4.01 µM (active) | 
37 | CCOP(=O)(SC(C)CC)N1CCSC1=O (stereo not given) | 3.89 µM (active) | 
38 | Cc1ccn2nc(S(=O)(=O)Nc3c(F)cccc3F)nc2n1 |  | inactive
39 | CCOP(=S)(OCC)OC(Cl)C(Cl)(Cl)Cl (stereo not given) | 0.833 µM (active) | 
40 | COP(=O)(OC)OC(Br)C(Cl)(Cl)Br (stereo not given) |  | inactive
